# Several values for one entry are separate records, joined by “and”; a condition that tells them apart may be missing. Identical values can stand only once. Records with an inconclusive call do not appear. Some structures have more than one record in an assay (separate samples or runs), and their calls can disagree. Activity calls are given as the source filed them. How the source made its calls, unless noted: active means hit-call score of the fitted dose curve at least 0.9, where 1 is the maximum; inactive means score below 0.9.
# Legend:
# [1] = CCTE_Shafer_MEA_acute_cross_correlation_HWHM: CCTE's Neural Acute Assay for Cross Correlation at Half Width at Half Maximum, Shafer Lab (AID 2284026);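 further: percent change per well from pre-dose baseline in spike cross-correlogram half width; hits are a decrease in cross-correlogram half width relative to DMSO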;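 on outcome: spontaneous network firing of rat primary cortical neurons on multiwell microelectrode arrays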
# In short: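 Read-out: half width at half maximum of action-potential cross-correlogram, percent change versus pre-treatment baseline, fitted in loss direction against DMSO. Rat cortical cultures, DIV 13 or 15, dosed 0.03-40 uM, 40-min recordings at 37 C.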
# [2] = CCTE_Shafer_MEA_acute_synchrony_index: CCTE's Neural Acute Assay for Synchrony, Shafer Lab (AID 2284027);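 further: network synchrony index of spontaneous spiking in primary rat cortical neurons on MEAs; fitted for loss of signal so actives lower synchrony relative to DMSO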
# In short: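 Primary rat cortical neurons on 16-electrode MEA wells were recorded 40 min at baseline (DIV 13 or 15) and 40 min after compound (0.03-40 uM) at 37 C. Synchrony index (0-1) expressed as percent change from baseline, versus DMSO.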
# [3] = CCTE_Shafer_MEA_dev_per_burst_spike_percent: CCTE's Neural Network Formation Assay for Percent of Spikes in a Burst, Shafer Lab (AID 2284032);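 on AC50: fitted as a decrease in burst spike percentage below DMSO baseline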
# In short: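 Rat primary cortical neurons on 16-electrode MEA wells, dosed from plating day 0 for 12 days with renewal on DIV 5 and 9; spikes-in-bursts percentage averaged over bursting electrodes, collapsed as AUC across days 5, 7, 9, 12; loss direction versus DMSO.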
# [4] = target: Estrogen receptor (Homo sapiens) (UniProt P03372); assay: CCTE_Deisenroth_AIME_384WELL_LUC_Active: CCTE's 384-well Estrogen Receptor Transactivation Assay with AIME metabolic competence (ERTA luciferase; metabolism positive), Deisenroth Lab (AID 2284030; active means hit-call score of the fitted dose curve at least 0.9, where 1 is the maximum)
# Estrogen receptor (Homo sapiens), sequence (P03372 whole entry, looked up): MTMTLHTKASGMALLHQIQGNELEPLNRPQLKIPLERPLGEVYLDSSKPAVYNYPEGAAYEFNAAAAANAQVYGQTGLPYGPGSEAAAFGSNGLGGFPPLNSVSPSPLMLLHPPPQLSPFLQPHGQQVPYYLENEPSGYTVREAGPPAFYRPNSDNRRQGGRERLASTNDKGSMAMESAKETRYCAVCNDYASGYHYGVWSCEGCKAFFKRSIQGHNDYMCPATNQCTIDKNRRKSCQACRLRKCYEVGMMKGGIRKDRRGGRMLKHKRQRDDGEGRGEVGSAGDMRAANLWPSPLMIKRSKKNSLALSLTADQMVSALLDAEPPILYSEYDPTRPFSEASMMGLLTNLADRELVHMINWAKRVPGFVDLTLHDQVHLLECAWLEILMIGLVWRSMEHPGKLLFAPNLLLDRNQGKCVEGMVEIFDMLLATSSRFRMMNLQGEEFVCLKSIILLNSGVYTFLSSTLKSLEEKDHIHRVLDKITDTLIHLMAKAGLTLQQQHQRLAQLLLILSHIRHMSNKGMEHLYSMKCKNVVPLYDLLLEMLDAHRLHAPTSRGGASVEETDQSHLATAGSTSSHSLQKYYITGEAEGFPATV
# In short: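 Readout: bioluminescent luciferase induction in VM7Luc4E2 cells 24 hour after receiving medium from a 2 h rat hepatic S9 (induced, alginate microsphere) metabolism step. Concentrations 0.002 - 200 uM; activity scaled to 17beta-estradiol positive control.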
# [5] = target: Estrogen receptor (Homo sapiens) (UniProt P03372); assay: CCTE_Deisenroth_AIME_384WELL_LUC_Inactive: CCTE's 384-well Estrogen Receptor Transactivation Assay without AIME metabolic competence (ERTA luciferase; metabolism negative), Deisenroth Lab (AID 2284038; active means hit-call score of the fitted dose curve at least 0.9, where 1 is the maximum;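 further: hits raise estrogen receptor luciferase signal so potencies reflect agonists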)
# In short: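 Chemicals (10-point series, 0.002 - 200 uM) were incubated 2 hours with alginate-water microsphere lids lacking S9, then the conditioned medium was transferred to VM7Luc4E2 breast cells for 24 hour. Luciferase induction was read by bioluminescence, fitted upward relative to 17beta-estradiol.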
# [6] = CCTE_Deisenroth_AIME_384WELL_CTox_Inactive: Cytotoxicity Assessment (CTOX) in CCTE's 384-well Estrogen Receptor Transactivation Assay without AIME metabolic competence (metabolism negative), Deisenroth Lab (AID 2284039; active means hit-call score of the fitted dose curve at least 0.9, where 1 is the maximum;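 further: cell viability via live-cell protease substrate cleaved to fluorescent probe; cells exposed 24 h to medium preincubated 2 h with alginate-water beads without S9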)
# In short: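 Fluorescent protease-substrate viability readout after 24 h exposure of VM7Luc4E2 cells to conditioned medium. Chemicals (0.002–200 uM) first sat 2 h over alginate-water beads, no S9. Data fitted bidirectionally, loss of signal meaning viability loss.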
# [7] = CCTE_Deisenroth_AIME_384WELL_CTox_Active: Cytotoxicity Assessment (CTOX) in CCTE's 384-well Estrogen Receptor Transactivation Assay with AIME metabolic competence (metabolism positive), Deisenroth Lab (AID 2284037; active means hit-call score of the fitted dose curve at least 0.9, where 1 is the maximum;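 further: chemicals first conditioned 2 h by alginate-bound induced rat liver S9 before cells; activity means signal loss indicating cell death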)
# In short: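 VM7Luc4E2 breast cells received medium pre-incubated 2 h with chemical over alginate microspheres holding induced male Sprague Dawley rat liver S9; viability read 24 h later by protease-substrate fluorescence. Loss of signal, bidirectional fit, 0.002–200 uM.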
# [8] = target: Estrogen receptor (Homo sapiens) (UniProt P03372); assay: CCTE_Deisenroth_AIME_96WELL_LUC_Inactive: CCTE's 96-well Estrogen Receptor Transactivation Assay without AIME metabolic competence (ERTA luciferase; metabolism negative), Deisenroth Lab (AID 2284025; active means hit-call score of the fitted dose curve at least 0.9, where 1 is the maximum)
# Method: CCTE_Deisenroth_AIME_96WELL (AIME metabolism assay) is a cell-based, single-readout assay that uses VM7Luc4E2, a human mammary gland/breast cell line, with measurements taken at 24 hour after chemical dosing in a 96-well plate.CCTE_Deisenroth_AIME_96WELL_LUC_Inactive is one of four assay components measured or calculated from the CCTE_Deisenroth_AIME_96WELL assay. It is designed to make measurements of luciferase induction, a form of inducible reporter, as detected with bioluminescence signals by luciferase-coupled ATP quantitation technology.CCTE_Deisenroth_AIME_96WELL_LUC_Inactive is a component of the CCTE_Deisenroth_AIME_96WELL assay that measures the effect of retroftting the VM7Luc ERTA assay with the Alginate Immobolization of Metabolic Enzymes (AIME) metabolism method. AIME is optimized to impart phase I hepatic metabolism using phenobarbital/beta-naphthoflavone induced hepatic S9 from male Sprague Dawley rats. Parent chemicals are incubated for 2 hours in the AIME assay prior to transfer to the VM7Luc ERTA assay plate. […] This endpoint evaluates reporter induction in metabolism negative mode. […] This assay endpoint, CCTE_Deisenroth_AIME_96WELL_LUC_Inactive, was analyzed in the positive analysis fitting direction relative to 17beta-estradiol as the positive control in the ERTA assay. […]
# [9] = CCTE_Deisenroth_AIME_96WELL_CTox_Active: Cytotoxicity Assessment (CTOX) in CCTE's 96-well Estrogen Receptor Transactivation Assay with AIME metabolic competence (metabolism positive), Deisenroth Lab (AID 2284028; active means hit-call score of the fitted dose curve at least 0.9, where 1 is the maximum)
# Method: (§1) CCTE_Deisenroth_AIME_96WELL (AIME metabolism assay) is a cell-based, single-readout assay that uses VM7Luc4E2, a human mammary gland/breast cell line, with measurements taken at 24 hour after chemical dosing in a 96-well plate.CCTE_Deisenroth_AIME_96WELL_CTox_Active is one of four assay components measured or calculated from the CCTE_Deisenroth_AIME_96WELL assay. It is designed to make measurements of a protease substrate, a type of viability indicator, as detected with substrate cleavage to a fluorescent probe in living cells.CCTE_Deisenroth_AIME_96WELL_CTox_Active is a component of the CCTE_Deisenroth_AIME_96WELL assay that measures the effect of retroftting the VM7Luc ERTA assay with the Alginate Immobolization of Metabolic Enzymes (AIME) metabolism method. AIME is optimized to impart phase I hepatic metabolism using phenobarbital/beta-naphthoflavone induced hepatic S9 from male Sprague Dawley rats. Parent chemicals are incubated for 2 hours in the AIME assay prior to transfer to the VM7Luc ERTA assay plate. […] This endpoint evaluates cytotoxicity in metabolism positive mode. Using a type of flourescent probe in VM7Luc cells, loss-of-signal activity can be used to understand loss of viability. This assay endpoint, CCTE_Deisenroth_AIME_96WELL_CTox_Active, was analyzed with bidirectional fitting in the ERTA assay. […]
# [10] = CCTE_Deisenroth_AIME_96WELL_CTox_Inactive: Cytotoxicity Assessment (CTOX) in CCTE's 96-well Estrogen Receptor Transactivation Assay without AIME metabolic competence (metabolism negative), Deisenroth Lab (AID 2284029; active means hit-call score of the fitted dose curve at least 0.9, where 1 is the maximum)
# Method: as §1, with “plate.CCTE_Deisenroth_AIME_96WELL_CTox_Inactive” for “plate.CCTE_Deisenroth_AIME_96WELL_CTox_Active”, “cells.CCTE_Deisenroth_AIME_96WELL_CTox_Inactive” for “cells.CCTE_Deisenroth_AIME_96WELL_CTox_Active”, “negative” for “positive”, “CCTE_Deisenroth_AIME_96WELL_CTox_Inactive,” for “CCTE_Deisenroth_AIME_96WELL_CTox_Active,”
smiles,measurement,setting,value
CNC(=O)Oc1cccc2ccccc12,outcome,[1],inactive
same,outcome,[2],inactive
same,AC50,[3],15 µM (active)
CC(C)C1(C)N=C(c2ncccc2C(=O)O)NC1=O (stereo not given),outcome,[1],inactive
same,outcome,[2],inactive
CCCC(=NOCC)C1=C(O)CC(CC(C)SCC)CC1=O (stereo not given),AC50,[1],30.7 µM (active)
same,AC50,[2],28.2 µM (active)
same,outcome,[4],inactive
same,outcome,[5],inactive
same,outcome,[6],inactive
CC(C)N1C(=O)N(c2ccccc2)CSC1=NC(C)(C)C,AC50,[1],20 µM (active)
same,AC50,[2],23.2 µM (active)
same,outcome,[4],inactive
same,outcome,[7],inactive
same,outcome,[5],inactive
same,outcome,[6],inactive
CC1(C)C(C(=O)OC(C#N)c2cccc(Oc3ccccc3)c2)C1(C)C (stereo not given),AC50,[1],28.6 µM (active)
same,AC50,[2],1.03 µM (active)
same,AC50,[3],12.6 µM (active)
CCCN(CC)CC1COC2(CCC(C(C)(C)C)CC2)O1 (stereo not given),outcome,[1],inactive
same,outcome,[2],inactive
same,AC50,[3],0.335 µM (active)
Clc1nc(Cl)nc(Nc2ccccc2Cl)n1,outcome,[1],inactive
same,outcome,[2],inactive
COC(=O)N(C(=O)N1CO[C@@]2(C(=O)OC)Cc3cc(Cl)ccc3C2=N1)c1ccc(OC(F)(F)F)cc1,AC50,[1],24.3 µM (active)
same,AC50,[2],26.6 µM (active)
same,AC50,[3],23.1 µM (active)
same,outcome,[7],inactive
same,outcome,[6],inactive
CC(C)=CC1C(C(=O)OCc2coc(Cc3ccccc3)c2)C1(C)C (stereo not given),outcome,[1],inactive
same,AC50,[2],20 µM (active)
same,outcome,[4],inactive
same,outcome,[3],inactive
same,outcome,[7],inactive
same,outcome,[5],inactive
same,outcome,[6],inactive
Cn1c(-c2ccccc2)cc(-c2ccccc2)[n+]1C,AC50,[1],20 µM (active)
same,AC50,[2],36.8 µM (active)
COCC(=O)N(c1c(C)cccc1C)C(C)C(=O)OC (stereo not given),outcome,[1],inactive
same,outcome,[2],inactive
N#CN=C1SCCN1Cc1ccc(Cl)nc1,outcome,[1],inactive
same,outcome,[2],inactive
same,outcome,[3],inactive
Nc1c(Cl)c(F)nc(OCC(=O)O)c1Cl,outcome,[1],inactive
same,outcome,[2],inactive
CC(C)N1C(=O)c2ccccc2NS1(=O)=O,outcome,[1],inactive
same,outcome,[2],inactive
same,outcome,[4],inactive
same,outcome,[5],inactive
Cc1nc(N(C)C)nc(OC(=O)N(C)C)c1C,outcome,[1],inactive
same,AC50,[2],20 µM (active)
CC1(C)C(C=C(Cl)Cl)C1C(=O)OC(C#N)c1cccc(Oc2ccccc2)c1 (stereo not given),AC50,[8],57 µM (active)
same,outcome,[1],inactive
same,AC50,[2],3.97 µM (active)
same,outcome,[9],inactive
same,outcome,[10],inactive
same,AC50,[4],40.8 µM (active)
same,AC50,[3],10 µM (active)
same,outcome,[3],inactive
same,AC50,[5],57.9 µM (active)
same,AC50,[6],2.33 µM (active)
OC(c1ccc(Cl)cc1)(c1ccc(Cl)cc1)C(Cl)(Cl)Cl,AC50,[1],5.32 µM (active)
same,AC50,[2],8.65 µM (active)
Cc1c(COC(=O)[C@@H]2[C@H](/C=C(\Cl)C(F)(F)F)C2(C)C)cccc1-c1ccccc1,AC50,[1],2.29 µM (active)
same,AC50,[2],0.786 µM (active)
same,AC50,[3],1.65 µM (active) and 1.51 µM (active)
CCOc1cc(C(C)(C)C)ccc1C1COC(c2c(F)cccc2F)=N1 (stereo not given),AC50,[1],20 µM (active)
same,AC50,[2],20 µM (active)
O=C(Nc1ccccc1-c1ccc(Cl)cc1)c1cccnc1Cl,AC50,[1],23.5 µM (active)
same,AC50,[2],25.3 µM (active)
same,outcome,[4],inactive
same,AC50,[3],9.36 µM (active)
same,outcome,[3],inactive
same,outcome,[5],inactive
CCOC(=O)C(C)OC(=O)c1cc(Oc2ccc(C(F)(F)F)cc2Cl)ccc1[N+](=O)[O-] (stereo not given),outcome,[1],inactive
same,outcome,[2],inactive
same,outcome,[4],inactive
same,outcome,[3],inactive
same,outcome,[7],inactive
same,outcome,[5],inactive
same,AC50,[6],100 µM (active)
CN/C(=N\[N+](=O)[O-])NCc1cnc(Cl)s1,outcome,[1],inactive
same,outcome,[2],inactive
same,outcome,[3],inactive
N#Cc1c[nH]cc1-c1cccc2c1OC(F)(F)O2,AC50,[1],20 µM (active)
same,outcome,[2],inactive
CCOc1nc(F)cc2nc(S(=O)(=O)Nc3c(Cl)cccc3Cl)nn12,outcome,[1],inactive
same,outcome,[2],inactive
same,outcome,[7],inactive
same,outcome,[5],inactive
same,AC50,[6],146 µM (active)
CO/N=C(/C1=NOCCO1)c1ccccc1Oc1ncnc(Oc2ccccc2Cl)c1F,AC50,[1],20 µM (active)
same,AC50,[2],20 µM (active)
same,AC50,[3],1.75 µM (active) and 1.24 µM (active)
same,AC50,[7],32.8 µM (active)
same,AC50,[6],15.3 µM (active)
CC1(C)CCC(=Cc2ccc(Cl)cc2)C1(O)Cn1cncn1 (stereo not given),outcome,[1],inactive
same,outcome,[2],inactive
C=C(C)CN(CC)c1c([N+](=O)[O-])cc(C(F)(F)F)cc1[N+](=O)[O-],outcome,[1],inactive
same,outcome,[2],inactive
same,outcome,[4],inactive
same,AC50,[3],18.6 µM (active)
same,outcome,[7],inactive
same,outcome,[5],inactive
same,outcome,[6],inactive
